Where “and” joins values, the source holds several entries; their conditions need not be identical. Equal values may be shown once. Results filed as inconclusive are left out. Some compounds were tested as several samples or in several runs, with calls that do not always agree. Calls of active or inactive are those of the source. Unless noted, calls follow the shape of the dose curve; as a rule, active = well fitted curve in the direction sought with a large enough effect in the repeat runs; inconclusive = weak or mixed curves; inactive = no such curve, though single readings can be large; an effect the other way counts as inactive or inconclusive.
Tests used:
[1] = biological target: Retinoic acid receptor RXR-alpha (Homo sapiens) (UniProt P19793); test: qHTS assay to identify small molecule agonists of the RXR signaling pathway (AID 1159527; calls by dose curve; also: nearly all actives have a fitted effect of over 35% in size; also: potency is read from the fitted curve at half-maximal effect)
Retinoic acid receptor RXR-alpha (Homo sapiens), sequence (P19793 whole entry, looked up): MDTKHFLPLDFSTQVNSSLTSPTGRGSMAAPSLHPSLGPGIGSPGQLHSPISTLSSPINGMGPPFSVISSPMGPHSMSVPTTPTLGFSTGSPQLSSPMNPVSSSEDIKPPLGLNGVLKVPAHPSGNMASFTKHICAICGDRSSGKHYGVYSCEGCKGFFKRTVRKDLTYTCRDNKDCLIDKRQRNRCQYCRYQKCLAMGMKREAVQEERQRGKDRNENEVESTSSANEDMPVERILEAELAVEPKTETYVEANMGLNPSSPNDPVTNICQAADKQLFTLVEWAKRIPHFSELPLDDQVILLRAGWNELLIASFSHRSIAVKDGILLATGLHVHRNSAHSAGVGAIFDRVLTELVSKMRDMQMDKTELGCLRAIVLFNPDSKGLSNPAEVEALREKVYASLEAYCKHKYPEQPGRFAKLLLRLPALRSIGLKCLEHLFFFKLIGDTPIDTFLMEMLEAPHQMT
Method in brief: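 Reporter activation is measured as beta-lactamase activity via FRET substrate cleavage (emission 460/530 nm) in HEK 293T cells expressing an RXR-alpha-driven bla construct, following 16 hr compound exposure at 37 C.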

[2] = qHTS assay to identify small molecule agonists of the RXR signaling pathway - cell viability counter screen (AID 1159529); also: series mostly up to about 77 µM; nearly all actives have a fitted effect of over 50% in size
Method in brief: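 Tox21 10K compounds were tested for cytotoxicity against GeneBLAzer RXR-alpha HEK 293T cells grown in 2% charcoal-stripped FBS. Exposure lasted 16 hr at 37 C, 5% CO2; viability read by CellTiter-Glo luminescence.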

[3] = qHTS assay to identify small molecule antagonists of the retinoid acid receptor (RAR) signaling pathway - cell viability counter screen (AID 1159551); also: nearly all actives have a fitted effect of over 35% in size
Method in brief: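 In this counter screen, the RARE-luciferase line C3RL4 was exposed for 6 h at 37 C and 5% CO2 to compounds with retinol at 1 uM final. Cellular ATP, read by luminescence, served as the viability measure.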

[4] = qHTS assay to identify small molecule antagonists of the retinoic acid receptor (RAR) signaling pathway (AID 1159552; also: nearly all actives have a fitted effect of over 50% in size)
Method in brief: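 Overnight-plated C3RL4 reporter cells get compound, then retinol to 1 uM final; plates sit 6 hr at 37 C, 5% CO2. A luciferase reagent is added and light output recorded after 30 min at room temperature.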

[5] = qHTS assay to identify small molecule agonists of the retinoic acid receptor (RAR) signaling pathway (AID 1159553); also: potency is read from the fitted curve at half-maximal effect
Method in brief: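 In this cell-based screen, 1,000 C3RL4 cells per well were cultured overnight, dosed with test chemicals in DMSO for 6 hr, and assessed for RARE luciferase luminescence.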

[6] = qHTS assay to identify small molecule antagonists of the estrogen related receptor (ERR) signaling pathway from Tox21 library - cell viability counter screen (AID 1224834); also: nearly all actives have a fitted effect of over 30% in size
Method in brief: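 Counter screen run in ERR cells (2,000 cells/well): cells pre-incubated 6 h, then treated with compounds for 17.5 h at 37 C. Fluorescence was read 30 min after CellTiter-Fluor addition.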

[7] = biological target: Luciferin 4-monooxygenase (Photinus pyralis) (UniProt P08659); test: qHTS assay to identify small molecule inhibitors of firefly luciferase (AID 1224835); also: nearly all actives have a fitted effect of over 25% in size; also: potency is read from the fitted curve at half-maximal effect
Luciferin 4-monooxygenase (Photinus pyralis), sequence (P08659 whole entry, looked up): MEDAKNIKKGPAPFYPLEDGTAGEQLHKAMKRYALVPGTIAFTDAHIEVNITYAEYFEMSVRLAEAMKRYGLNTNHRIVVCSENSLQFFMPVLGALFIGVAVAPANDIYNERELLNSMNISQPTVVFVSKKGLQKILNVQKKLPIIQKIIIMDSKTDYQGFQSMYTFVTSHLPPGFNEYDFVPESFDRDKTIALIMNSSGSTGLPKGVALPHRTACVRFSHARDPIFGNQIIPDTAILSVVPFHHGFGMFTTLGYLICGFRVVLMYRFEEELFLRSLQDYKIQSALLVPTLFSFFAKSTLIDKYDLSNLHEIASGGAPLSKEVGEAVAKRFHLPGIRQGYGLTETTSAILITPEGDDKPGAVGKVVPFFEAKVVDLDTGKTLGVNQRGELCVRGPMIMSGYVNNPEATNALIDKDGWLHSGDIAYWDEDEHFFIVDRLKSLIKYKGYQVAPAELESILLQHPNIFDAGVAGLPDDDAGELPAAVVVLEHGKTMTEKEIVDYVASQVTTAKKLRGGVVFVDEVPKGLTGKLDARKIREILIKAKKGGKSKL
Method in brief: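 Inhibition of purified Photinus luciferase is measured by luminescence. Substrate levels (D-luciferin, ATP) sit at their KM values. Each compound is tested in a concentration series.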

[8] = qHTS assay to identify small molecule agonists of the constitutive androstane receptor (CAR) signaling pathway - cell viability counter screen (AID 1224836); also: series mostly up to about 92 µM; nearly all actives have a fitted effect of over 45% in size
Method in brief: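 Fluorescence from CellTiter-Fluor indicates live cells after 23 h exposure. The human hepatoma line expresses hCAR and a CYP2B6-2.2kb reporter. Incubation medium contains 0.75 uM PK11195 (final).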

[9] = qHTS assay to identify small molecule antagonists of the constitutive androstane receptor (CAR) signaling pathway - cell viability counter screen (AID 1224837); also: series mostly up to about 92 µM; nearly all actives have a fitted effect of over 45% in size
Method in brief: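 CITCO at 50 nM final was added alongside compounds (15 concentrations) to double-stable hCAR/CYP2B6-2.2kb HepG2 cells. Following 23 hr at 37 C, cell viability was quantified by CellTiter-Fluor fluorescence intensity.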

[10] = biological target: Nuclear receptor subfamily 1 group I member 3 (Homo sapiens) (UniProt Q14994); test: qHTS assay to identify small molecule antagonists of the constitutive androstane receptor (CAR) signaling pathway (AID 1224838); also: nearly all actives have a fitted effect of over 40% in size; also: potency is read from the fitted curve at half-maximal effect
Nuclear receptor subfamily 1 group I member 3 (Homo sapiens), sequence (Q14994 whole entry, looked up): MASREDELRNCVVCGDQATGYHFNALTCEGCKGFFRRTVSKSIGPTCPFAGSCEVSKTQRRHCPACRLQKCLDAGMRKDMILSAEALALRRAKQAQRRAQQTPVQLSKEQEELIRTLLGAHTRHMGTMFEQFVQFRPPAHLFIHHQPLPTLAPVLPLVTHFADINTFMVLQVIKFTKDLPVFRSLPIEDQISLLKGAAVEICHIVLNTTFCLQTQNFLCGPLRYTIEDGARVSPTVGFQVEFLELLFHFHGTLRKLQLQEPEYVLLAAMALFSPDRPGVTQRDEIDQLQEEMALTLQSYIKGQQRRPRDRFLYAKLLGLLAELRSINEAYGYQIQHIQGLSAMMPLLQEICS
Method in brief: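 Inhibition of CITCO-driven (50 nM final) CYP2B6 reporter expression is measured in HepG2 cells stably carrying hCAR. Fifteen compound concentrations are applied for 24 h at 37 C, followed by luciferase luminescence.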

[11] = biological target: Nuclear receptor subfamily 1 group I member 3 (Homo sapiens) (UniProt Q14994); test: qHTS assay to identify small molecule agonists of the constitutive androstane receptor (CAR) signaling pathway (AID 1224839); also: nearly all actives have a fitted effect of over 15% in size; also: potency is read from the fitted curve at half-maximal effect
Method in brief: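 Stable hCAR/CYP2B6-2.2kb HepG2 line in DMEM with 10% FBS; compounds (15 concentrations) and 0.75 uM PK11195 final, 24 h at 37 C/5% CO2, then ONE-Glo luminescence after 30 min.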

[12] = qHTS assay to identify small molecule antagonists of the estrogen related receptor signaling pathway with the pleiotropic PPARgamma coactivator (PGC) from Tox21 10K library - cell viability counter screen (AID 1224840; active = well fitted cell-killing curve with a large enough effect in the repeat runs, not every such curve was filed as active; also: nearly all actives have a fitted effect of over 40% in size)
Method in brief: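 Readout: fluorescence intensity from CellTiter-Fluor after 30 min at 37 C/5% CO2. Preceded by 17.5 h treatment of PGC/ERR cells with DMSO-dissolved compounds, added 6 h post-seeding.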

[13] = biological target: Thyrotropin receptor (Homo sapiens) (UniProt P16473); test: qHTS assay to identify small molecule agonists of the thyroid stimulating hormone receptor (TSHR) signaling pathway (AID 1224843; calls by dose curve; also: nearly all actives have a fitted effect of over 45% in size)
Thyrotropin receptor (Homo sapiens), sequence (P16473 whole entry, looked up): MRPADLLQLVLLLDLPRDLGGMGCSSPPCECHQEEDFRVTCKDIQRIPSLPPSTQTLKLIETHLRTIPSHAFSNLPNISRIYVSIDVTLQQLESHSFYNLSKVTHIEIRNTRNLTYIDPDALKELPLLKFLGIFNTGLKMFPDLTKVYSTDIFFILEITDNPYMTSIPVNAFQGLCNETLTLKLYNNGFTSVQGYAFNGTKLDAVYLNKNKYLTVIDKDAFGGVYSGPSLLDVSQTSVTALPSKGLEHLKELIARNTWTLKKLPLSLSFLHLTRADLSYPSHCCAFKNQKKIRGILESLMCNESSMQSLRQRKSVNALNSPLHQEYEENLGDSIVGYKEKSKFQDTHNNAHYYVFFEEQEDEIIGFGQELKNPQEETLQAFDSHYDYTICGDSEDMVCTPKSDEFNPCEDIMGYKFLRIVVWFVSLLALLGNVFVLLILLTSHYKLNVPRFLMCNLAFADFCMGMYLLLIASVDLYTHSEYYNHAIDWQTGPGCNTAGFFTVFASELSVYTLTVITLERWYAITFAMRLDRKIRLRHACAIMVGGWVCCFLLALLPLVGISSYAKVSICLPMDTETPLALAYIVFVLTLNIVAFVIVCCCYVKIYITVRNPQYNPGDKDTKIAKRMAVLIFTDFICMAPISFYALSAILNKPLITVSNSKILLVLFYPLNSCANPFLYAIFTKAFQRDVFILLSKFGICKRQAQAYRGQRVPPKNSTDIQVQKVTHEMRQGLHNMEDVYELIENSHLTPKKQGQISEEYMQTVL
Method in brief: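 Agonist activity read as cAMP rise via d2/cryptate HTRF competition, 1 h room-temperature detection, in HEK293 cells expressing TSHR. Fifteen-point titrations, each run in triplicate, with a 30 min room-temperature incubation beforehand.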

[14] = qHTS assay to identify small molecule antagonists of the estrogen related receptor signaling pathway with the pleiotropic PPARgamma coactivator (PGC) from Tox21 10K library (AID 1224841; call rule not given here; also: series mostly up to about 92 µM; actives are mostly falling curves and most rising ones were filed inactive; nearly all actives have a fitted effect of over 50% in size)
Method in brief: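 One-Glo luminescence, measured after half an hour at room temperature, quantified reporter output of PGC/ERR cells. These had been plated at 2,000 per well, incubated 6 h, dosed with compounds in DMSO, then kept 18 h at 37 C.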

[15] = qHTS assay to identify small molecule agonists of the estrogen related receptor signaling pathway with the pleiotropic PPARgamma coactivator (PGC) from Tox21 10K library (AID 1224842); also: nearly all actives have a fitted effect of over 15% in size
Method in brief: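 Luminescence from One-Glo (30 min, room temperature) measured after PGC/ERR cells had 18 h at 37 C with pinned compound (23 nL in DMSO). Cells had been seeded at 2,000 per well and pre-incubated 6 h.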

Measured: Potency

CC(O)COc1ccccc1 (stereo unspecified)
not listed: [14] | [15]
inactive: all other assays above

CCCCCCCCOc1ccc(C(=O)c2ccccc2)c(O)c1
active: [10] 7.5 µM
inactive: all other assays above

CN(C)C=O
not listed: [13]
inactive: all other assays above

O=C(OCc1ccccc1)c1ccccc1
active: [5] 2.43 µM and 29.8 µM | [7] 14.2 µM and 11.2 µM and 9.77 µM
not listed: [11] | [13]
inactive: all other assays above

O=C(O)CN(CC(=O)O)CC(=O)O
inactive: all assays above

Cc1cccc(C)c1O
not listed: [13]
inactive: all other assays above

CC1(C)O[C@@H]2[C@@H](CO[C@@]3(COS(N)(=O)=O)OC(C)(C)O[C@@H]23)O1
17.4 µM (active) and inactive: [1]
inactive: all other assays above

OCCCc1ccccc1
not listed: [13]
inactive: all other assays above

COC(=O)c1ccc(C=O)cc1
not listed: [13]
inactive: all other assays above

COc1ccc(C(=O)c2ccccc2)c(O)c1
active: [5] 61.1 µM and 23.7 µM | [7] 31.2 µM and 35.6 µM and 30.9 µM | [11] 47.8 µM and 48.6 µM
not listed: [14] | [15]
inactive: all other assays above

CCCCOCCOCCSC#N
not listed: [14] | [15]
inactive: all other assays above

CCCCCCCCCCCCCC(=O)OC(C)C
not listed: [10] | [11] | [13] | [14] | [15]
inactive: all other assays above

COc1cc(O)c(C(=O)c2ccccc2)cc1S(=O)(=O)O
not listed: [14] | [15]
inactive: all other assays above

C[C@]12C=CC(=O)C=C1CC[C@@H]1[C@@H]2C(=O)C[C@@]2(C)[C@H]1CC[C@]2(O)C(=O)CO
not listed: [11] | [14] | [15]
inactive: all other assays above

NC(N)=NC(N)=NCCc1ccccc1
not listed: [10] | [11] | [13] | [14] | [15]
inactive: all other assays above

CCCCOC(=O)CCCCCCCCC(=O)OCCCC
not listed: [14] | [15]
inactive: all other assays above

CCCCNC(=O)NS(=O)(=O)c1ccc(N)cc1
inactive: all assays above

CCCCCCCC(=O)OCC(O)CO (stereo unspecified)
inactive: all assays above
